Screens as filed in PubChem BioAssay.
CHRM1 antagonist = human CHRM1 antagonism. AID 588852. inhibition, % at 3 µM. P11229. 360,000 tested, 1.3% active. CHO-K1 hM1, Fluo-8 calcium fluorescence, ACh EC80 antagonist;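 active = percent inhibition above its own plate's cutoff, namely the mean of that plate's compound wells plus 3 SD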;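 also: peak over basal fluorescence ratio during 140 s after agonist addition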
Target sequence (P11229 whole entry, looked up): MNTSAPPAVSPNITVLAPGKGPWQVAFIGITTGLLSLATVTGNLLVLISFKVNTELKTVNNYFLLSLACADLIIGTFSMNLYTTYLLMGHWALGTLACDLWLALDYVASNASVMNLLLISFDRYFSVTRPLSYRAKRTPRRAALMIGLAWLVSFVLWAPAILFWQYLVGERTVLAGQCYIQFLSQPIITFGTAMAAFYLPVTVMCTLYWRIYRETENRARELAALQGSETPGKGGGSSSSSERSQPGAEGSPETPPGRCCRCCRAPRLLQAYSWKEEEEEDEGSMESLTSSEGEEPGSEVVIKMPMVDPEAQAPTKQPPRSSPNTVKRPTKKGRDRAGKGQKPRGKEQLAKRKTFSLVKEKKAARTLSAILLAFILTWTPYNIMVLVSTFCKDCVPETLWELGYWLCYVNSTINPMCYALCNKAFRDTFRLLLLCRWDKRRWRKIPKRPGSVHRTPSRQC
M1 ag = human M1 muscarinic receptor agonism; P11229; CHO-K1 hM1, Fluo-8 calcium fluorescence, agonist mode; 0% DMSO, 100% acetylcholine EC100; activation, % at 3 µM; 360,000 tested, 0.33% active;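 active = activation above the run's mean compound activation plus 3 SD, cut at about 16% in these data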;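 also: peak over basal fluorescence ratio within a 140 s kinetic read after compound addition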
M1 ag parental = M1 agonist counterscreen hit in parental CHO-K1 cells | 360,000 tested, 0.48% active | AID 602248 | Fluo-8 calcium fluorescence; scaled to maximal ATP response, vehicle zero | activation, % at 3 µM; in the data active = activation above about 15%;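 also: untransfected CHO-K1 host cells lacking M1 receptor as counterscreen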
CHO-K1 Ca PAM = nonselective activator or artifact in parental CHO-K1 calcium assay; ATP EC20, Fluo-8 calcium fluorescence; 0% at ATP EC20, 100% at ATP max; activation, % at 3 µM; 360,000 tested, 0.02% active; AID 602247;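 active = activation above the run cutoff, the mean activation of all test compounds plus 3 SD, cut at about 40% in these data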;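 also: peak over basal fluorescence ratio in a 140 s read after ATP addition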
CHO-K1 Ca antag = nonselective inhibitor or artifact in parental CHO-K1 cells | 360,000 tested, 0.6% active | inhibition, % at 3 µM | ATP-induced calcium, Fluo-8 fluorescence;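 active = inhibition above a per-plate cutoff, the plate's mean sample inhibition plus 3 SD, cut at about 24% in these data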
CHRM1 PAM = positive allosteric modulators of human M1 muscarinic receptor. 360,000 tested, 0.088% active. activation, % at 3 µM. AID 588819. CHO-K1 hM1, Fluo-8 calcium fluorescence, ACh EC20; 0% = ACh EC20, 100% = maximal ACh. P11229; in the data active = activation above about 19%, passing the limit was not always enough
Large screens that a line does not name were inactive. In the library only some 2.3% were active in any assay of this set; here they are far more common.

CCC(Oc1ccccc1)C(=O)Nc1ccc(S(=O)(=O)Nc2cc(C)on2)cc1 (centres undefined)	CHRM1 PAM 29
CC(Nc1nc(-c2ccncc2)nc2ccccc12)c1ccccc1 (centres undefined)	none
COC(=O)CCCCCCCCCCN1CCCCC1	CHRM1 antagonist 27
Cc1c(C(=O)N2CCN(c3ccccc3)CC2)oc2c(Cl)cccc12	none
CCn1c(=O)n(C)c2c(=O)n(C)c(=O)n(C)c21	none
CCCCC(CC)CN=C(N)NC(N)=NCCCCCCN=C(N)NC(N)=NCC(CC)CCCC (centres undefined)	CHRM1 antagonist 88, M1 ag 58
CN(C)CCCN(Cc1ccccc1)C(=S)Nc1ccc(OC(F)F)cc1	CHRM1 antagonist 55
Cc1oc(-c2ccccc2F)nc1CS(=O)CC(=O)NC1CCCCC1 (centres undefined)	none
CCc1ccc(NC(=O)CSc2nc3ccccc3c(=O)n2CCCC(=O)N2CCCC2)cc1	CHO-K1 Ca antag 25
Cc1ccccc1C(=O)Nc1ccnn1C1CCN(C2CCSCC2)CC1	none
CCN1/C(=C2\C(=O)N(c3ccccc3)N=C2C)C=Cc2cc(C)ccc21	M1 ag 20, M1 ag parental 24
CCN(CC)C1CCN(C(=O)c2cc(COc3ccccc3SC)on2)C1 (centres undefined)	CHRM1 antagonist 56
CC(=O)c1sc(NC(=O)C2(F)C(F)(F)C(F)(F)C(F)(F)C(F)(F)C2(F)F)nc1C	CHO-K1 Ca antag 26
CCOC(=O)N1CCN(C(=O)C(=O)Nc2sc3c(c2C(=O)O)CC(C)(C)OC3)CC1	none
Cc1ccc2sc(N3CCN(CCNC(=O)c4ccco4)CC3)nc2c1C	M1 ag parental 20
COc1ccc(CN2CCC(Oc3ccc(C(=O)NCc4ccccn4)cc3)CC2)c(F)c1	CHRM1 antagonist 71
CC(C)[C@H](CN1CCC[C@H]1CN1C(N)=NC[C@@H]1Cc1ccccc1)N1C[C@@H](Cc2ccccc2)N(CCc2ccc(Cl)c(Cl)c2)C1=N	none
N#CCCN(C(=O)COC(=O)c1ccc(CNS(=O)(=O)c2ccc(F)c(Cl)c2)cc1)c1ccc(F)cc1	CHRM1 antagonist 78.6
Cc1ccc(-c2ccc(CN3C(C)C(=O)N(Cc4cn(CC5CCCCC5)nn4)CCS3(=O)=O)cc2)cc1 (centres undefined)	none
CCOc1ccccc1C(=O)OC(C)C(=O)Nc1ccc(S(=O)(=O)N2CCCC2)cc1 (centres undefined)	CHRM1 antagonist 29, CHO-K1 Ca antag 25
CCc1ccc(Cn2nnc(C(=O)Nc3cccc(C)c3)c2N)cc1	none
COc1ccccc1C(O)(C(=O)NN(C)c1ccccc1)c1ccccc1OC	none
COc1cc(-c2noc(C)c2-c2ccc3[nH]ccc3c2)cc(OC)c1OC	none
CSCCC(N=C(NS(=O)(=O)c1ccccc1)c1ccccc1)C(=O)O (centres undefined)	none
COc1ccc(/C=C/C(=O)N/C(=C\c2ccco2)C(=O)NCCc2nc3ccccc3[nH]2)cc1	CHO-K1 Ca antag 25
O=C(O)c1cccc([N+](=O)[O-])c1C(=O)Nc1cccc2ccccc12	CHO-K1 Ca antag 24
N#Cc1ccc(CN(Nc2ccccc2)c2ccccc2)cc1	CHO-K1 Ca antag 29
CCc1nc2ccc(C(=O)NCc3ccc(OC)cc3)cn2c1N(C)Cc1ccc(OC)cc1	none
CC1CN(C)C(C)C/C1=N/Oc1ccccc1[N+](=O)[O-] (centres undefined)	CHRM1 antagonist 42
COc1ccccc1CNS(=O)(=O)c1ccc(Br)s1	none
CSCCC(NC(=O)COc1ccccc1)C(=O)NCCOc1ccccc1 (centres undefined)	none
OC[C@H]1O[C@@H](n2cnc3c(NCc4ccco4)ncnc32)[C@H](O)[C@@H]1O	M1 ag 35
COc1ccc(NC(=O)c2cc(-c3cc(F)ccc3OC(C)C)n[nH]2)c(C)c1	none
Cc1cn([C@H]2C[C@H](O)[C@@H](CCC(=O)NCc3cccs3)O2)c(=O)[nH]c1=O	CHO-K1 Ca antag 24
Cc1nn(C)c2nc(-c3cccs3)cc(C(F)(F)F)c12	none
